Reference: PubChem BioAssay AID1159580 (chemical genetic matrix, 2015)
In all, about 5,500 compounds went through this assay and about 2,000 (36%) were called active. Not shown: some 18% with an inconclusive outcome. No stated cut-off is given here; in the data, active means normalized growth mostly below about 0.91 (no sharp cut-off); inconclusive means no clear call, values can overlap the other calls; inactive means mostly above about 0.92. The list shows a part of the results.

Assay: chemical genetic growth profiling, strain panel (AID 1159580);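 further: tested at 20 µM; growth read once vehicle control cultures reached saturation at 30 °C; 1 = growth at the plate median or of vehicle wells; lower values mean less growth of the strain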
Conditions: growth OD

Measured: normalized growth

C[C@@H]1C(=O)O[C@H]2[C@H]1CC[C@@]1(C)C=CC(=O)[C@@]3(C)O[C@@]213
inactive: S. cerevisiae deletion strains, locus YKL009W, strain mrt4, hits give low values 1.03 | S. cerevisiae deletion strains, locus YKL068W, hits give low values 1.01 | S. cerevisiae deletion strains, locus YKL085W, strain MDH1 (second series), hits give low values 1.01 | S. cerevisiae deletion strains, locus YKL085W, strain MDH1, hits give low values 1.01 | S. cerevisiae deletion strains, locus YKL160W, strain elf1, hits give low values 0.963 | S. cerevisiae deletion strains, locus YKL190W, strain CNB1, hits give low values 1.01 | S. cerevisiae deletion strains, locus YKR001C, strain vps1, hits give low values 1 | S. cerevisiae deletion strains, locus YKR026C, strain gcn3, hits give low values 1.01 | S. cerevisiae deletion strains, locus YKR091W, strain srl3, hits give low values 1 | S. cerevisiae deletion strains, locus YLL001W, strain dnm1, hits give low values 1.02 | S. cerevisiae deletion strains, locus YLL026W, hits give low values 1.01 | S. cerevisiae deletion strains, locus YLL041C, strain sdh2, hits give low values 1.01 | S. cerevisiae deletion strains, locus YLR027C, strain aat2, hits give low values 1.02 | S. cerevisiae deletion strains, locus YLR039C, strain RIC1, hits give low values 0.994 | S. cerevisiae deletion strains, locus YLR058C, strain SHM2, hits give low values 1.01 | S. cerevisiae deletion strains, locus YLR102C, strain apc9, hits give low values 1.01 | S. cerevisiae deletion strains, locus YLR113W, strain HOG1, hits give low values 1.03 | S. cerevisiae deletion strains, locus YLR221C, strain rsa3, hits give low values 1.01 | S. cerevisiae deletion strains, locus YLR258W, strain gsy2, hits give low values 1.03 | S. cerevisiae deletion strains, locus YLR262C, strain YPT6 (second series), hits give low values 0.996 | S. cerevisiae deletion strains, locus YLR262C, strain YPT6, hits give low values 0.997 | S. cerevisiae deletion strains, locus YLR268W, strain sec22, hits give low values 1.04 | S. cerevisiae deletion strains, locus YLR320W, strain mms22, hits give low values 1.03 | S. cerevisiae deletion strains, locus YLR330W, strain CHS5, hits give low values 1.01 | S. cerevisiae deletion strains, locus YLR342W, strain FKS1 (second series), hits give low values 1.01 | S. cerevisiae deletion strains, locus YLR342W, strain FKS1, hits give low values 1.01 | S. cerevisiae deletion strains, locus YLR357W, strain rsc2, hits give low values 1.02 | S. cerevisiae deletion strains, locus YLR370C, strain arc18, hits give low values 1.02 | S. cerevisiae deletion strains, locus YLR371W, strain rom2, hits give low values 1.03 | S. cerevisiae deletion strains, locus YLR384C, strain iki3, hits give low values 1 | S. cerevisiae deletion strains, locus YLR418C, strain cdc73, hits give low values 1.05 | S. cerevisiae deletion strains, locus YML016C, strain PPZ1, hits give low values 1.01 | S. cerevisiae deletion strains, locus YML032C, strain rad52, hits give low values 1.01 | S. cerevisiae deletion strains, locus YML120C, strain ndi1, hits give low values 1.03 | S. cerevisiae deletion strains, locus YML124C, strain tub3, hits give low values 1.02 | S. cerevisiae deletion strains, locus YMR058W, strain fet3, hits give low values 1.03 | S. cerevisiae deletion strains, locus YMR078C, strain ctf18, hits give low values 1.02 | S. cerevisiae deletion strains, locus YMR125W, strain sto1, hits give low values 0.999 | S. cerevisiae deletion strains, locus YMR129W, hits give low values 1.03 | S. cerevisiae deletion strains, locus YMR205C, strain PFK2, hits give low values 1.02 | S. cerevisiae deletion strains, locus YMR223W, strain ubp8, hits give low values 1.01 | S. cerevisiae deletion strains, locus YMR231W, strain pep5, hits give low values 1.01 | S. cerevisiae deletion strains, locus YMR263W, strain SAP30, hits give low values 1.02 | S. cerevisiae deletion strains, locus YMR307W, strain GAS1, hits give low values 1 | S. cerevisiae deletion strains, locus YNL067W, strain RPL9B, hits give low values 1.02 | S. cerevisiae deletion strains, locus YNL071W, strain lat1, hits give low values 1 | S. cerevisiae deletion strains, locus YNL128W, strain TEP1, hits give low values 1.03 | S. cerevisiae deletion strains, locus YNL153C, strain GIM3, hits give low values 1.02 | S. cerevisiae deletion strains, locus YNL183C, strain NPR1, hits give low values 0.974 | S. cerevisiae deletion strains, locus YNL209W, strain ssb2, hits give low values 1.01 | S. cerevisiae deletion strains, locus YNL233W, strain BNI4, hits give low values 1.03 | S. cerevisiae deletion strains, locus YNL248C, strain rpa49, hits give low values 1.03 | S. cerevisiae deletion strains, locus YNL250W, strain rad50, hits give low values 1.03 | S. cerevisiae deletion strains, locus YNL271C, strain bni1, hits give low values 1.01 | S. cerevisiae deletion strains, locus YNL298W, strain CLA4, hits give low values 1.01 | S. cerevisiae deletion strains, locus YNL307C, strain MCK1, hits give low values 1.03 | S. cerevisiae deletion strains, locus YNL322C, strain KRE1 (second series), hits give low values 1 | S. cerevisiae deletion strains, locus YNL322C, strain KRE1, hits give low values 1.01 | S. cerevisiae deletion strains, locus YNR049C, strain mso1, hits give low values 1.04 | S. cerevisiae deletion strains, locus YNR052C, strain pop2, hits give low values 1.01 | S. cerevisiae deletion strains, locus YOL006C, strain TOP1, hits give low values 1.04 | S. cerevisiae deletion strains, locus YOL012C, strain htz1 0.788 | S. cerevisiae deletion strains, locus YOL147C, strain pex11, hits give low values 1.01 | S. cerevisiae deletion strains, locus YOR001W, strain rrp6, hits give low values 1.05 | S. cerevisiae deletion strains, locus YOR061W, strain CKA2, hits give low values 1.02 | S. cerevisiae deletion strains, locus YOR069W, strain VPS5, hits give low values 1.01 | S. cerevisiae deletion strains, locus YOR070C, strain gyp1, hits give low values 1.01 | S. cerevisiae deletion strains, locus YOR080W, strain dia2, hits give low values 1 | S. cerevisiae deletion strains, locus YOR083W, strain WHI5, hits give low values 1 | S. cerevisiae deletion strains, locus YOR106W, strain vam3, hits give low values 0.999 | S. cerevisiae deletion strains, locus YOR136W, strain idh2, hits give low values 1.02 | S. cerevisiae deletion strains, locus YOR144C, strain elg1, hits give low values 1.02 | S. cerevisiae deletion strains, locus YOR184W, strain ser1, hits give low values 1.03 | S. cerevisiae deletion strains, locus YOR231W, strain MKK1, hits give low values 1.04 | S. cerevisiae deletion strains, locus YOR265W, strain rbl2, hits give low values 1.03 | S. cerevisiae deletion strains, locus YOR270C, strain vph1, hits give low values 1.1 | S. cerevisiae deletion strains, locus YOR290C, strain snf2, hits give low values 1.02 | S. cerevisiae deletion strains, locus YOR316C, strain cot1, hits give low values 1.02 | S. cerevisiae deletion strains, locus YPL051W, strain arl3, hits give low values 1.02 | S. cerevisiae deletion strains, locus YPL055C, strain LGE1, hits give low values 1.06 | S. cerevisiae deletion strains, locus YPL078C, strain atp4, hits give low values 1.02 | S. cerevisiae deletion strains, locus YPL106C, strain sse1, hits give low values 1.01 | S. cerevisiae deletion strains, locus YPL240C, strain hsp82, hits give low values 1.01 | S. cerevisiae deletion strains, locus YPL241C, strain CIN2, hits give low values 1 | S. cerevisiae deletion strains, locus YPL256C, strain CLN2, hits give low values 1.03 | S. cerevisiae deletion strains, locus YPR119W, strain clb2, hits give low values 1.01 | S. cerevisiae deletion strains, locus YPR141C, strain kar3, hits give low values 1.02 | S. cerevisiae deletion strains, locus YPR163C, strain tif3, hits give low values 1.02 | S. cerevisiae deletion strains, locus YPR167C, strain met16, hits give low values 1.02 | S. cerevisiae deletion strains, strain wtn01, hits give low values 1.03 | S. cerevisiae strains, strain wild type, hits give low values 1.02
